Measurements reported in PubChem BioAssay.
Calls of active or inactive are those of the source.

Assays:
Albumin (Bos taurus) = Albumin (Bos taurus) (UniProt P02769); assay: compounds binding labelled BSA control protein – biochemical, small-molecule microarray, Alexa647 label, 635/667 nm fluorescence, artefact control for SMM control protein annotation, profiling panel (AID 1118); conditions: BSA-A647 binding, fluorescence 635 nm, higher = more signal;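 further: score merges 667 nm emission intensity and signal-to-noise per printed compound spot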
[1] = probe aXIP binding to arrayed compounds – biochemical, NeuroSMM set, 635/667 nm fluorescence, primary screen (AID 1119); conditions: small-molecule microarray, higher = more signal, called active from +8 up or from −8 down;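 further: probe is the protein aXip251-270 applied at 1 µg/mL to compound-printed slides; binding of probe to printed compounds measured as 667 nm fluorescence plus signal to noise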
[2] = probe aNOTCH3 binding on compound microarray – biochemical, small-molecule microarray, 635/667 nm fluorescence, primary screen (AID 1120); conditions: higher = more signal;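 further: probe is a biotin-tagged antibody raised against NOTCH3 rather than NOTCH3 protein; score merges spot fluorescence near 667 nm with spot signal to noise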
[3] = probe aNOTCH2 binding on compound microarray – biochemical, small-molecule microarray, 635/667 nm fluorescence, primary screen (AID 1121); conditions: higher = more signal;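 further: score merges feature fluorescence read at 667 nm with its signal to noise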
[4] = molecular target: Carbonic anhydrase 2 (Homo sapiens) (UniProt P00918); assay: compounds binding carbonic anhydrase 2 – biochemical, small-molecule microarray, Alexa647-labelled CAII, profiling panel (AID 1122); conditions: CAII-A647 binding fluorescence, higher = more signal
[5] = COS7 lysate on small-molecule microarray, probe aHis, 635 nm (AID 1123); conditions: COS7 cell lysate, fluorescence, higher = more signal;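 further: z-score combines 667nm fluorescence intensity with signal-to-noise per printed compound spot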
[6] = probe aLAP1 signal on lysate-treated microarray – cell lysate, small-molecule microarray, COS7 lysate, primary screen (AID 1124); conditions: probe aLAP1, fluorescence, higher = more signal;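 further: lysate comes from COS7 cells expressing LAP1 and is applied at 0.3 µg/mL; score merges spot fluorescence near 667 nm with signal-to-noise over triplicate slides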
Sam68 (KHDRBS1) = assay: compounds binding KHDRBS1 protein – biochemical, small-molecule microarray, 635 nm fluorescence, primary screen (AID 1125); conditions: higher = more signal;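 further: score merges 667 nm channel intensity with signal to noise over triplicate slides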
[7] = tested on: Chordin-like protein 2 (CHRDL2); assay: compounds binding chordin-like 2 – biochemical, small-molecule microarray, 635 nm fluorescence, primary screen (AID 1126); conditions: fluorescence 635 nm, higher = more signal;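 further: printed compound slides probed with Chrdl2 protein at 4 µg/mL for 1 h at 4 C; score merges 667 nm emission intensity with signal to noise over three replicate slides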
[8] = molecular target: Concanavalin-A (Canavalia ensiformis) (UniProt P02866); assay: compounds binding concanavalin A lectin – biochemical, small-molecule microarray, Alexa647 label, 635 nm, artefact control for SMM control protein annotation, primary screen (AID 1127); conditions: ConA-A647 binding fluorescence, higher = more signal;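 further: z combines 667 nm emission intensity with signal-to-noise across three replicate slides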
[9] = compounds binding Alexa647 anti-His antibody – biochemical, small-molecule microarray, 635 nm fluorescence, artefact control for SMM control protein annotation, primary screen (AID 1128); conditions: higher = more signal;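 further: score merges feature fluorescence with signal-to-noise for each printed compound spot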
[10] = tested on: Human papillomavirus type 1a E7 protein (residues 1-88); assay: HPV1a E7 small-molecule binders, primary screen, biochemical, small-molecule microarray, residues 1-88, 635 nm (AID 1129); conditions: small-molecule microarray binding, fluorescence 635 nm; higher = more signal
[11] = molecular target: Focal adhesion kinase 1 (Homo sapiens) (UniProt Q05397); assay: PTK2 protein binding on printed compound slides – biochemical, small-molecule microarray, 635/667 nm fluorescence, BSA, DTT, primary screen (AID 1130); conditions: 635 nm fluorescence, higher = more signal;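 further: composite of spot emission at 667 nm and signal to noise over triplicate slides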
[12] = tested on: Fibrinogen (Alexa647-labelled); assay: Alexa647-fibrinogen binding to printed small molecules – biochemical, small-molecule microarray, 635/667 nm fluorescence, artefact control for SMM control-protein annotation, profiling panel (AID 1131); conditions: fibrinogen-A647 binding fluorescence, higher = more signal;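 further: z-score merges 667 nm fluorescence with per-spot signal-to-noise over triplicate slides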
[13] = molecular target: Follistatin (Homo sapiens) (UniProt P19883); assay: FST protein binding to printed compounds – biochemical, small-molecule microarray, 635/667 nm fluorescence, primary screen (AID 1132); conditions: 635 nm fluorescence, higher = more signal
[14] = molecular target: Fibroblast growth factor 2 (Homo sapiens) (UniProt P09038); assay: basic fibroblast growth factor binding to printed compounds – biochemical, small-molecule microarray, 635/667 nm fluorescence, primary screen (AID 1133); conditions: FGF2, fluorescence 635/667, higher = more signal
[15] = JC-1 mitochondrial potential readout, lung cancer cells – cell-based, A549, JC-1 fluorescence, basal, 24 h, 100 nL, profiling panel (AID 1138); conditions: higher = more signal;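 further: A549 lung adenocarcinoma cells under basal conditions with no added stimulus; test concentration not given here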
Lefty1 = Lefty1 protein binding to printed compounds – biochemical, small-molecule microarray, 635/667 nm fluorescence, primary screen (AID 1139); conditions: fluorescence 635/667, higher = more signal
[16] = tested on: wheat germ agglutinin (Triticum aestivum), Alexa647-labelled; assay: Alexa647-WGA lectin binding to printed small molecules – biochemical, small-molecule microarray, 635/667 nm fluorescence, artefact control for SMM control-protein annotation, profiling panel (AID 1140); conditions: WGA-A647 binding, 635 nm fluorescence, higher = more signal;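 further: score merges 667 nm feature emission with signal to noise over triplicate slides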
[17] = molecular target: Luciferin 4-monooxygenase (Photinus pyralis) (UniProt P08659); assay: inhibition of purified Photinus pyralis luciferase – biochemical, luminescence, purified enzyme, 2006 set, primary screen (AID 1141); conditions: purified firefly luciferase, SteadyGlo luminescence, 30 min; higher = more signal, called active from +8 up or from −8 down;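 further: cell-free assay with purified firefly luciferase at 100 ng per well in PBS; test concentration not given here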
Sequence of Luciferin 4-monooxygenase (Photinus pyralis) (P08659 whole entry, looked up): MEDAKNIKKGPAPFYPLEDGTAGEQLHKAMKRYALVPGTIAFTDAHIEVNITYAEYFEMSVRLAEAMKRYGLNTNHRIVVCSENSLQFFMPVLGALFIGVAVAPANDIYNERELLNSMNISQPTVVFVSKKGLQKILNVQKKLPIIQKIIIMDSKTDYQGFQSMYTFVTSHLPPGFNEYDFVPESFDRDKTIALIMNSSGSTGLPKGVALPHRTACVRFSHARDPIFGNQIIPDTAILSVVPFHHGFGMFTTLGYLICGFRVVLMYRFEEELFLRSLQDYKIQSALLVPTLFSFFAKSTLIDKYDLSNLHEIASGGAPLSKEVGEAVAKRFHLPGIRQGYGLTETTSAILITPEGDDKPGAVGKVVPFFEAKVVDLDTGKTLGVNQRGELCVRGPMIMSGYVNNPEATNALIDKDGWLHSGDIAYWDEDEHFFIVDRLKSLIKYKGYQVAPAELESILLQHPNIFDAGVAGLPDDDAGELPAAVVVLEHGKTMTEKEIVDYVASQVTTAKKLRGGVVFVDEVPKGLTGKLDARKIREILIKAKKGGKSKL

Sequence of Follistatin (Homo sapiens) (P19883 whole entry, looked up): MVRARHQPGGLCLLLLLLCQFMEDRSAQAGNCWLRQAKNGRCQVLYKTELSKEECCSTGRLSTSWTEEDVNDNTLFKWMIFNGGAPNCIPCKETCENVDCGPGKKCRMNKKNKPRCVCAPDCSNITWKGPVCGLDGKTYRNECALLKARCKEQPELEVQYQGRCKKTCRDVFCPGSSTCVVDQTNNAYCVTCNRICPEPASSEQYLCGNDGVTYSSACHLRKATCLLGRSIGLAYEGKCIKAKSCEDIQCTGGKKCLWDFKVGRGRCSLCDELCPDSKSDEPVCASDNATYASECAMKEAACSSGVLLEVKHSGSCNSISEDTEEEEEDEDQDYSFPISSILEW
Sequence of Fibroblast growth factor 2 (Homo sapiens) (P09038 whole entry, looked up): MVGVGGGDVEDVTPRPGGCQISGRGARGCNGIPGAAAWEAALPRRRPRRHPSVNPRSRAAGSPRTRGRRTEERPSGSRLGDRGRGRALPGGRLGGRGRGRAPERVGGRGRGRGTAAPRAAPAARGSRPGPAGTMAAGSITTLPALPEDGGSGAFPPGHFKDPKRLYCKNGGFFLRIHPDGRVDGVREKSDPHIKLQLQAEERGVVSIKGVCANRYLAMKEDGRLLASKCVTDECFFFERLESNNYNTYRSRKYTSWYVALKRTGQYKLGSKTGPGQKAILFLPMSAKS
Sequence of Concanavalin-A (Canavalia ensiformis) (P02866 whole entry, looked up): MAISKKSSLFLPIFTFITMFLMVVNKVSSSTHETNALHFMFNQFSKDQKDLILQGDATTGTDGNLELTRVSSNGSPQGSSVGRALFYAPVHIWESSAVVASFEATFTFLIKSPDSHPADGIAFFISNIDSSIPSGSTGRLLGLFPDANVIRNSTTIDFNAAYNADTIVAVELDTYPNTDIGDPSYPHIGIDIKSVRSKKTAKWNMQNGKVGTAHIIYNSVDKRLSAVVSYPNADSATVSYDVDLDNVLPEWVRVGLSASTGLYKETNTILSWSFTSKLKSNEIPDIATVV
Sequence of Albumin (Bos taurus) (P02769 whole entry, looked up): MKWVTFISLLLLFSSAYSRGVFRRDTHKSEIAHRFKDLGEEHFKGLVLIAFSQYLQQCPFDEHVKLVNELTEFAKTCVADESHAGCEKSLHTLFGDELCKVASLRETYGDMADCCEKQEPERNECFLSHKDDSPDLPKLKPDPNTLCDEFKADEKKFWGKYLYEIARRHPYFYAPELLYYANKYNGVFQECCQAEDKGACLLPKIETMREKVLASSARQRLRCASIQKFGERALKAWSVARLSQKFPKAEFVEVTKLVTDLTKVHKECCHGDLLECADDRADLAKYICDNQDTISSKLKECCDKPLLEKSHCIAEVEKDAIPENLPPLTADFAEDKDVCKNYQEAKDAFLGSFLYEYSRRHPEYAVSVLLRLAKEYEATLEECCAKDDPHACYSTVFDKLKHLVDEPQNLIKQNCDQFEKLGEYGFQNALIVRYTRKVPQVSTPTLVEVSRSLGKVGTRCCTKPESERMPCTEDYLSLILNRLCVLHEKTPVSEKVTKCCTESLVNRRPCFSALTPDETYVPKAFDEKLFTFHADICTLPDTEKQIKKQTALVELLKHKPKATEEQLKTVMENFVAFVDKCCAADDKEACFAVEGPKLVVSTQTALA
Sequence of Focal adhesion kinase 1 (Homo sapiens) (Q05397 whole entry, looked up): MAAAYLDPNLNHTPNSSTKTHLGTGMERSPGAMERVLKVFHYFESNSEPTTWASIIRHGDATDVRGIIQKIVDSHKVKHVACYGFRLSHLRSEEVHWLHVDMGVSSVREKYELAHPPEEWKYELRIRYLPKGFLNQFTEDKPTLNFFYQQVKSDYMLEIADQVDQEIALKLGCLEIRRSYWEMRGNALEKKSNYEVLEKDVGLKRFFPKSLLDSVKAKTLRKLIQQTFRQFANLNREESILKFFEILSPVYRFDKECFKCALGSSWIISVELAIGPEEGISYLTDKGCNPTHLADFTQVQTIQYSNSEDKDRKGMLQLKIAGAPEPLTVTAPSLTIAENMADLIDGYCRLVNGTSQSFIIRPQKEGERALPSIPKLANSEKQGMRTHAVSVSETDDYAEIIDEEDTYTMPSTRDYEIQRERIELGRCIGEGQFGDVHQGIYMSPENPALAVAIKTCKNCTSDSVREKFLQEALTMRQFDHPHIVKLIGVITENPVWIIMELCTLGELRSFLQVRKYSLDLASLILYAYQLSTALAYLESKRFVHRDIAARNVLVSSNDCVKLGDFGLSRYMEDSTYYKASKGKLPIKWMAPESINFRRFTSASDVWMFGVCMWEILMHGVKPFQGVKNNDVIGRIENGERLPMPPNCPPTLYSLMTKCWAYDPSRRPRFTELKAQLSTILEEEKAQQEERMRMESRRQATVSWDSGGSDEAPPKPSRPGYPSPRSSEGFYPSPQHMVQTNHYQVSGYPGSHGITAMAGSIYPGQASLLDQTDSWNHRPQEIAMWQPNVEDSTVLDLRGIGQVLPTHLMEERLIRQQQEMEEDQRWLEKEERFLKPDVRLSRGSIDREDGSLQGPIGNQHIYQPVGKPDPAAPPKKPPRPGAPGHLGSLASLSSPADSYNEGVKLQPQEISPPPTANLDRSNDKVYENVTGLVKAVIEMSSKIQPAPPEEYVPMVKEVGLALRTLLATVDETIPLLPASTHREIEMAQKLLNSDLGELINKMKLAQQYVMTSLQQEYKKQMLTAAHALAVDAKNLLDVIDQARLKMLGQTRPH

Structure (SMILES)	composite z-score (Albumin (Bos taurus))	composite Z-score [1]	composite z-score [2]	composite z-score [3]	composite z-score [4]	composite z-score [5]	composite z-score [6]	composite z-score (Sam68 (KHDRBS1))	composite z-score [7]	composite z-score [8]	composite z-score [9]	composite z-score [10]	composite z-score [11]	composite z-score [12]	composite z-score [13]	composite z-score [14]	z-score [15]	composite z-score (Lefty1)	composite z-score [16]	z-score [17]
CC(C)(C)OC(=O)CC[C@@]1(C(=O)O)N=C(c2ccc(OCCCO)cc2)O[C@@H]1c1ccccc1	0.273	-0.204 (inactive)	-0.1	-0.0037	0.824	1.98	-0.021	0.721	-0.811	0.335	1.52	0.716	-0.219	0.506	0.0761	-0.228	-0.161	-0.643	-0.0131	0.383 (inactive)
[N-]=[N+]=NCc1ccccc1C[C@]1(C(=O)NCC(O)CO)N=C(c2ccc(OCCCO)cc2)O[C@H]1c1ccccc1CN=[N+]=[N-] (stereo not given in full)	0.801	0.496 (inactive)	0.303	-0.108	0.404	3.05	0.137	1.12	-0.86	1.11	2.73	1.2	0.116	0.973	1.3	0.495	0.618	-0.204	0.205	-0.0074 (inactive)
O=C1NC(=O)C2C1C=CC(C(O)c1ccc(Br)cc1)N2Nc1ccccn1 (stereo not given)	0.849	-0.838 (inactive)	0.327	0.176	0.822	0.991	0.74	0.0126	0.913	0.48	1.32	0.173	0.231	0.995	0.426	0.657	0.631	-0.162	0.806	-1.52 (inactive)
CCOC(=O)C[C@H]1[C@H](OC(=O)Cc2ccc3c(c2)OCO3)[C@@H](NC(=O)C2CCCCC2)c2cc(OCCCO)ccc2N1C(=O)c1ccc2ccccc2n1	0.245	-0.608 (inactive)	0.0418	0.358	0.312	0.746	0.15	1.08	1.21	0.662	0.0779	0.684	0.309	0.581	1.39	1.71	-0.678	0.816	-0.176	0.862 (inactive)
CC(=O)N1Cc2ccccc2C[C@]2(N=C(c3ccc(OCCCO)cc3)O[C@@H]2c2ccccc2)C1=O	-0.569	0.581 (inactive)	0.0242	-0.0424	0.552	2.87	0.451	1.3	0.15	1.13	2.62	1.2	0.552	0.654	0.743	1.2	0.638	0.036	0.956	-2 (inactive)
CC=CC(O)C1C=CC2C(=O)N(C)C(=O)C2N1Nc1ccc([N+](=O)[O-])cc1[N+](=O)[O-] (stereo not given)	0.9	0.236 (inactive)	-0.0932	-0.0351	0.834	1.08	0.146	-0.52	0.001	0.458	2.66	-0.935	0.247	-1.22	-0.0096	-0.582	0.533	0.0657	-0.0025	-0.419 (inactive)
COc1ccc([Si](C)(C)[C@H]2[C@H](CCn3cc([C@H](O)c4ccccc4)nn3)O[C@@]3(C(=O)N(Cc4cccc(N5C(=O)c6cccc7cccc5c67)c4)c4ccccc43)[C@@H]2C)cc1	0.145	0.674 (inactive)	-0.185	-0.159	0.339	0.501	-0.0631	0.258	-1.54	-0.24	-0.953	-0.859	-0.435	-0.678	-1.64	-1.03	0.647	-1.36	-0.76	0.119 (inactive)
CCOC(=O)C1=CC[C@@H](c2ccccc2C(F)(F)F)N(S(=O)(=O)c2ccc(C)cc2)C1	0.959	0.917 (inactive)	0.694	0.311	0.411	1.57	0.95	1.1	-0.41	1.13	1.62	1.18	0.406	0.836	0.877	0.633	1.9	-0.356	0.989	0.515 (inactive)
CC(C)C(O)C1C=CC2C(=O)N(C)C(=O)C2N1Nc1ccccc1 (stereo not given)	1.04	0.469 (inactive)	0.585	0.45	0.812	1.86	1.01	1.12	0.164	0.871	0.932	1.14	0.746	0.78	0.828	0.0704	-0.219	-0.241	1.23	-0.968 (inactive)
COc1ccc([Si](C)(C)[C@H]2[C@H](CC(=O)N3Cc4ccccc4C[C@H]3CO)O[C@@]3(C(=O)N(Cc4cccc(N5CCCCC5=O)c4)c4ccccc43)[C@@H]2C)cc1	0.26	0.424 (inactive)	-0.0044	-0.14	0.498	0.951	0.0263	0.724	1.19	1.05	1.57	0.307	0.566	0.378	1.3	1.58	0.925	1.53	0.292	-0.0418 (inactive)
COc1ccc(CCNC(=O)[C@@]2(Sc3ccc(C)cc3)CC(=O)N(Cc3cc(C(F)(F)F)cc(C(F)(F)F)c3)[C@@H]2c2ccc(CO)cc2I)cc1	0.259	1.4 (inactive)	-0.193	-0.106	0.684	1.54	0.227	0.677	-0.596	0.759	-0.361	-0.162	0.368	0.562	0.801	-0.525	0.345	0.012	-0.0603	0.664 (inactive)
